Experimental data as given in PMC11624278.

What was measured:
Test in all cases: cross-link between two proteins; affinity purification or IP with mass spectrometry; cross-linking mass spectrometry
[1] = biological target: Calreticulin (UniProt P14211)
[2] = biological target: Integrin alpha-3 (UniProt Q62470)
[3] = biological target: Integrin alpha-5 (UniProt P11688)

Measured: listed as a hit

UniProt P14211, sequence (P14211 whole entry): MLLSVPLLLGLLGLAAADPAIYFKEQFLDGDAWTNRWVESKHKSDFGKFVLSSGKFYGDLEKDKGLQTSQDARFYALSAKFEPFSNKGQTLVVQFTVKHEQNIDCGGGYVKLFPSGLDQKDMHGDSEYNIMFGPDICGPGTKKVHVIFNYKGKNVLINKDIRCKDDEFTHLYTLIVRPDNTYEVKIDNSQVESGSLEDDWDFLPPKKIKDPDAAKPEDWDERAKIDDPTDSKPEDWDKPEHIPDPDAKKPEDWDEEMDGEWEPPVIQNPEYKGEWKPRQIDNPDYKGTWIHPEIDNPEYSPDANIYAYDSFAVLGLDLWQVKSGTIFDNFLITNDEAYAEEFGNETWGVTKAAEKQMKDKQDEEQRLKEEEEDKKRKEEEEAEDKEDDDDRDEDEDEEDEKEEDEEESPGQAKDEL
UniProt Q62470, sequence (Q62470 whole entry): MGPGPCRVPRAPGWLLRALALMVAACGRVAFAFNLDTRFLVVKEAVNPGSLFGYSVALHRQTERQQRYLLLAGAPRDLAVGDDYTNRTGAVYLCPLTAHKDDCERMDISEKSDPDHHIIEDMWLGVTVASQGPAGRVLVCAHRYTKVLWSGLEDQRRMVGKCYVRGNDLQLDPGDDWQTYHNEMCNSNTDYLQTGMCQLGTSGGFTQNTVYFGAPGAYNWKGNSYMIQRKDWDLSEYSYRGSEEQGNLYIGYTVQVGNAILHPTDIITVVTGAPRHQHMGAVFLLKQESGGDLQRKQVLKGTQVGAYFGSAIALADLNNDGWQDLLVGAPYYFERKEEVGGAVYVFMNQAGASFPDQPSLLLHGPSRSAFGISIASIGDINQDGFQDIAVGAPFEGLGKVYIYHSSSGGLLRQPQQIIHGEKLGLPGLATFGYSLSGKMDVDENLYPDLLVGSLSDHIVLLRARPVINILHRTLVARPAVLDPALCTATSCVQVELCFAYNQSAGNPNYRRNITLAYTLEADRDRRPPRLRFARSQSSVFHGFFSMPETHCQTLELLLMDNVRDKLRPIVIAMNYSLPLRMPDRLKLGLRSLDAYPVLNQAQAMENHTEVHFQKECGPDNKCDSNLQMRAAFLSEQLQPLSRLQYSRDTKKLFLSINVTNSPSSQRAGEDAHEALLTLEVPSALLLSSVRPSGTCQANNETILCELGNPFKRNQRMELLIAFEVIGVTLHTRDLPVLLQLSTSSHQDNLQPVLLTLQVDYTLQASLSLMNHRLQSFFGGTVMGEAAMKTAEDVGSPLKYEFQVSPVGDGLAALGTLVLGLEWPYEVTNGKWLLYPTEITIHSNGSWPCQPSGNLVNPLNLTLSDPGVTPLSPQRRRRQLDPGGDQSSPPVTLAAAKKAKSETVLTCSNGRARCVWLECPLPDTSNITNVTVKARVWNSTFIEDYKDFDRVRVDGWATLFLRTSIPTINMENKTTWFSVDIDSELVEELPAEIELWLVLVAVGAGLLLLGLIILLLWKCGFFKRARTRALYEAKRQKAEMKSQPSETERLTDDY
UniProt P11688, sequence (P11688 whole entry): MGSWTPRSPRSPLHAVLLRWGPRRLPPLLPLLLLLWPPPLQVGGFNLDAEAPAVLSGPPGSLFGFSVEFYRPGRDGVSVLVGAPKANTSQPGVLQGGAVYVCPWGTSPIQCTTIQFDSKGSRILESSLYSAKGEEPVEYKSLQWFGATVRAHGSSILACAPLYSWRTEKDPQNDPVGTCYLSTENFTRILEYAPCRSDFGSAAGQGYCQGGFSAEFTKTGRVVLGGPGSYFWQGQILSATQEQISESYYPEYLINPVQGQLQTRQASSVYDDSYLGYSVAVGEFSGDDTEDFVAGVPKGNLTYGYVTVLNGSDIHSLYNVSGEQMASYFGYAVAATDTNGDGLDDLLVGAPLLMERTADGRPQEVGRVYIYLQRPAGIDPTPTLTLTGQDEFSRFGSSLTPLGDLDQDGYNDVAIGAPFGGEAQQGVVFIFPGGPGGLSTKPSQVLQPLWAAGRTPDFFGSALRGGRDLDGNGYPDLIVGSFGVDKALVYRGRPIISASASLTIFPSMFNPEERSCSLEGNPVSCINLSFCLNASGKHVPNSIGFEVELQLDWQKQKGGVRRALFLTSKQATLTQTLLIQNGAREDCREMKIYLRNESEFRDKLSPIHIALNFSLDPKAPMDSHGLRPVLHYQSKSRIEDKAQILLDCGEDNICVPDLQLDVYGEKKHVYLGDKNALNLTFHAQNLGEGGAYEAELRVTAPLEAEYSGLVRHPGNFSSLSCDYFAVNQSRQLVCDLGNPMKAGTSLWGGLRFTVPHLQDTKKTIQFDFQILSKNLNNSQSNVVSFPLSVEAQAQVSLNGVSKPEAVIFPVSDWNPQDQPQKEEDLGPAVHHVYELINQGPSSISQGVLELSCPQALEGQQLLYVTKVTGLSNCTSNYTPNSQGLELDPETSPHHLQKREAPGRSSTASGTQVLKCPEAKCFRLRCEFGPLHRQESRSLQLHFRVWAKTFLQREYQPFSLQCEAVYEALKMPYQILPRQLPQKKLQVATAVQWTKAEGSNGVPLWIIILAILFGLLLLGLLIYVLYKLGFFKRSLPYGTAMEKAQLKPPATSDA

Integrin beta-1, P09055
yes: all assays above
